Bioassay records (PubChem)
ELG1 DNA repair: ELG1-dependent DNA repair inhibition; Potency, µM (titrated, usually from 46.1 µM), inactives show top-dose activity change, negative = inhibition, usual class: inhibitors; HEK293T ELG1-luciferase reporter, luminescence, 16 h; DNA damage induced by 5-fluorouridine; AID 504467; hit rate 2.3% among 330,000; note: potency is the fitted concentration of half-maximal effect; nearly all actives have a fitted effect of over 55% in size
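Reporter activity after DNA damage by 5-fluorouridine is monitored. Compound-treated cells incubate 16 hr at 37 °C, then ONE-Glo is added for 30 min before luminescence reading.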
DT40 TDP1 no CPT: qHTS for Inhibitors of human tyrosyl-DNA phosphodiesterase 1 (TDP1): qHTS in cells in absence of CPT. AID 686978, 2013. DT40 Tdp1-/- hTDP1 cells, no CPT, ATP luminescence, 48 h. hit rate 15% among 420,000. Potency, µM (titrated, usually from 46.2 µM), without a hit: at the highest dose activity change, negative = growth inhibition, hits mostly inhibitors; note: potency is the fitted concentration of half-maximal effect; nearly all actives have a fitted effect of over 55% in size
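Camptothecin absent (DMSO only). Human TDP1-complemented DT40 knockout cells, 400 cells/well, 37 °C for minimum 48 hr; ATP measured via CellTiter-Glo, 30 min dark incubation, luminescence.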
DT40 TDP1 CPT: DT40-hTDP1 cell growth loss with CPT; chicken DT40 Tdp1-/-;hTDP1 cells + 20 nM CPT, ATP luminescence, 48 h; Potency, µM (titrated, usually from 46.2 µM), without a hit: top-dose activity change, negative = growth inhibition, hits mostly inhibitors; hit rate 12% among 420,000; AID 686979; note: potency is the fitted concentration of half-maximal effect; nearly all actives have a fitted effect of over 55% in size
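Chicken DT40 Tdp1-/- cells complemented with human TDP1, 400 cells/well, exposed to compounds plus 20 nM camptothecin for at least 48 h at 37 C; viability read as ATP content by CellTiter-Glo luminescence.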
Gal4-VP16 FLuc: inhibits Gal4-VP16 luciferase reporter, ROR gamma counter-screen | Drosophila S2 Gal4-VP16 UAS-luciferase, luminescence, 20 h | Potency, µM (top dose mostly 53.6 µM), for the others: at the top dose activity, negative = inhibition, actives largely listed as inhibitors | hit rate 3.5% among 310,000;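 note: Gal4-VP16 expression switched on by copper sulfate through the metallothionein promoter; potency is the fitted concentration of half-maximal effect; nearly all actives have a fitted effect of over 50% in size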
IL1B secr inh: blocks inflammasome-driven IL-1 beta release; THP-1 LPS/ATP IL-1B secretion, AlphaLISA, 16 h; hits give low values; activity change, % at 57.5 µM; hit rate 4.7% among 360,000; AID 743279; in the data active = activity change below about -50%; inconclusive = mostly about -30% to -49%
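THP-1 cells pretreated 1 hr with compounds (up to 57.5 uM final), then stimulated with LPS (250 ng/mL final) plus ATP (1.25 mM final); secreted IL-1B measured by AlphaLISA after 16 hr, decreased signal indicating inhibition.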
RORgamma inh: ROR gamma (mouse) transcription inhibition. P51450. Drosophila S2 Gal4-RORgamma UAS-luciferase reporter, 20 h. Potency, µM (doses to about 53.6 µM), without a hit: at the top dose activity change, negative = inhibition, actives largely listed as inhibitors. hit rate 5.4% among 310,000; note: potency is the fitted concentration of half-maximal effect; nearly all actives have a fitted effect of over 60% in size
Target sequence (P51450 whole entry, looked up, the tested form may be a part): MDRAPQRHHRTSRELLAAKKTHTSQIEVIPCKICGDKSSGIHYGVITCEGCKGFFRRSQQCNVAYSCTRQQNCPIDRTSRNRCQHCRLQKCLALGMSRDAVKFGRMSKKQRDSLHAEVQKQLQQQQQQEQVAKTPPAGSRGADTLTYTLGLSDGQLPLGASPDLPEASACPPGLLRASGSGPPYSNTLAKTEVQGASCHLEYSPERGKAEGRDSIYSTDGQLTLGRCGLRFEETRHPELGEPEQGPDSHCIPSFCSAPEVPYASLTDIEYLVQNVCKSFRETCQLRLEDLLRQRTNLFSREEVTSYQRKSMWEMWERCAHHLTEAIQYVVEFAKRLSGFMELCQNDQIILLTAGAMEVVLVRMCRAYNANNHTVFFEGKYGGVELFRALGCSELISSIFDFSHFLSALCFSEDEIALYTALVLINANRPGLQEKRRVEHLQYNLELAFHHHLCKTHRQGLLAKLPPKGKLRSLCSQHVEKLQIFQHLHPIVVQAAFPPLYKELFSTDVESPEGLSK
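A Gal4/UAS one-hybrid system in insect cells: metallothionein-promoter Gal4–ROR gamma fusion plus Photinus luciferase reporter. Copper sulfate 700 uM final, 20 hr ambient incubation, luminescent detection after 10 min with reagent.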
* hit, by the source's call; ? = inconclusive; · = not tested or not shown; ! = a repeat was not active; [ ] = another dose, or the depositor's remark. Most compounds without a hit are left out; they make up all but 21% or so of the library. Unless noted, calls come from the whole dose curve; as a rule, active = well fitted curve in the direction sought with a large enough effect; inconclusive = small, poorly fitted or top-dose-only effect, or another doubt; inactive = no such curve, though single readings can be large; an effect the other way counts as inactive or inconclusive. % is set by controls: 0 for no effect and ±100 for the full control effect.

SMILES	ELG1 DNA repair	DT40 TDP1 no CPT	DT40 TDP1 CPT	Gal4-VP16 FLuc	IL1B secr inh	RORgamma inh
CCOC(=O)C/C(C)=N/NC(=O)COc1ccccc1C	8%	-7%	9%	?	12	14µM*
Clc1ccc(C2=CCC[C@H]3CC[C@@H]2N3)cn1	·	-17%	2%	1%	·	10%
COc1ccc2ccccc2c1CNCCc1ccccc1	-8%	?	23µM*	4%	-55*	-32%
CC(C)NC(C)C(=O)C12CC3CC(CC(C3)C1)C2 (stereo unspecified)	0%	-29%	-18%	-5%	-8	4%
C=CC[C@@H](C)CC(=O)C(CCCN=[N+]=[N-])SOOc1ccccc1 (stereo partly specified)	-7%	?	?	·	0	·
COc1ccc(CN(CCc2c[nH]c3ccccc23)Cc2ccc(OC)cc2)cc1	·	15µM*	16µM*	·	-15	·
NC(=O)CN1CCCC1=O	?	2.9µM*!	-9%[21.1 µM]	5%	-23	24%
Oc1ccc2c3c1O[C@H]1c4c(c5ccccc5n4Cc4ccccc4)C[C@@]4(O)C(C2)N(CC2CC2)CC[C@]314	·	3.7µM*	5.2µM*	·	·	·
OC(c1ccccc1)(c1ccccc1)C1CN2CCC1CC2 (stereo unspecified)	?	?	?	4%	-26	11%
NCCc1cc(O)c(O)cc1O	·	3.7µM*	5.2µM*	2%	-24	1%
Cc1cccc(CSc2nc3c(cc2C#N)CN(C)CC3)c1	2%	2%	6%	9%	6	-5%
CCOC(=O)c1c(/N=C/C2C(=O)NC(=O)NC2=O)sc2c1CCC2	2%	6%	11%	-1%	-9	26%
C[C@@H]1C(=O)O[C@H]2[C@H](O)[C@]34[C@@H]5OC(=O)[C@]3(OC3OC(=O)[C@H](O)C34[C@H](C(C)(C)C)[C@@H]5O)[C@@]12O (stereo partly specified)	·	-10%	-6%	·	-29	·
COC(=O)C1C(O)C(C)C(O)C(C)/C=C\C=C(/C)C(=O)Nc2c(C)c(OC(C)=O)c3c(c2O)C(=O)C(C)=C2OCOC(=C23)/C(C)=C/C(C)(O)C(O)C(C)C1O (stereo unspecified)	-17%	1%	-24%	-6%	-10	-19%
O=C(NCP(=O)(Oc1ccccc1)Oc1ccccc1)OCc1ccccc1	·	-19%	-1%	·	-5	·
COC(=O)N1CCC2(CCN(CC(C)C)CC2)CC1	·	-11%	-7%	5%	·	10%
O=C(Oc1ccc(Cl)c2cccnc12)N1CCCCCC1	?	-17%	-13%	11%	1	?
COc1ccc(-n2nnnc2C(c2ccccc2OC(F)(F)F)N2CCC(n3c(=O)[nH]c4ccccc43)CC2)cc1 (stereo unspecified)	·	18µM*	21µM*	·	·	·
CCN(CC)C(=O)c1ccc(NC(=O)c2cccc(S(=O)(=O)N3CCN(C)CC3)c2)cc1	0%	-23%	-20%	-2%	16	2%
CCOC(=O)CC1c2ccccc2-n2nncc2CN1Cc1ccc(OC)cc1 (stereo unspecified)	·	?	?	·	9	·
CCC(=O)OC1CCC2C3CCc4cc(O)ccc4C3CC[C@]12C (stereo partly specified)	·	21µM*	21µM*	?	·	?
COC(=O)C1=C(c2ccc(OC(F)(F)F)cc2)C[C@@H]2CC[C@H]1N2C(=O)NCCc1ccccc1	?	?	2.9µM*	·	0	·
Nc1c(Br)cc2c3c(cccc13)-c1ccccc1-2	·	5.2µM*	8.2µM*	·	-18	·
CN1CCC(OC(=O)Cc2ccccc2)CC1	2%	2%	4%	-10%	13	-1%
CCCCN1CC(=O)N2[C@H]3c4cc(C)ccc4OC[C@@H]3[C@H](c3ccccc3)[C@]2(C)C1=O	-18%	?	?	·	-5	·
SMILES	ELG1 DNA repair	DT40 TDP1 no CPT	DT40 TDP1 CPT	Gal4-VP16 FLuc	IL1B secr inh	RORgamma inh
Cc1nn(CC(C)C)c(Cl)c1C(=O)NC1CCCCC1	?	-12%	7%	·	1	·
C[C@@H]1CN([C@H](C)CO)C(=O)CCCn2nncc2CO[C@@H]1CN(C)C(=O)Oc1ccc2ccccc2c1	·	8.2µM*	8%	·	-10	·
CC(Cl)CCl (stereo unspecified)	·	·	·	1%	·	-1%
COC(=O)[C@]12CCC(C)(C)C[C@H]1[C@H]1C(=O)C=C3[C@@]4(C)C=C(C#N)C(=O)C(C)(C)[C@@H]4CC[C@@]3(C)[C@]1(C)CC2	·	1.1µM*	1.2µM*	·	·	·
CCCCCCCCCCCCCl	·	·	·	-7%	·	13%
COc1cccc(C(=O)C2CCCN(Cc3cccc(C)n3)C2)c1 (stereo unspecified)	-7%	16µM*	18µM*	14µM*	18	?
O=C(Nc1ccc(Cl)cc1)Nc1nccs1	?	2.9µM*	4.1µM*	5%	13	-8%
CC(C)C[C@H](NC(=O)[C@H](CC(C)C)NC(=O)[C@H](Cc1ccccc1)NC(=O)[C@@H](N)Cc1ccc(O)cc1)C(=O)N[C@@H](CCCN=C(N)N)C(=O)N[C@@H](CC(N)=O)C(=O)N1CCC[C@H]1C(=O)O	·	·	·	5%	·	5%
Nc1cc(Cl)c2nonc2c1[N+](=O)[O-]	?	0.65µM*	0.73µM*	2.8µM*	-102*	2µM*
CN1C(C(=O)NCc2cccc(C(F)(F)F)c2)CC2Cn3c(nc4cc5ccccc5cc43)C21 (stereo unspecified)	?	18µM*	?	0%	-7	20%
CC(C)(C)OC(=O)N1CCCC(C(=O)Nc2cccc(C(=O)NCCc3ccccc3)c2)C1 (stereo unspecified)	·	21µM*	15µM*	·	10	·
Cc1noc(C)c1COc1ccc(C(=O)NCC2(N(C)C)CCCCC2)cc1	·	-5%	-12%	·	-2	·
COc1cccc(CNC(=O)c2cc3c(-c4ccccc4F)nn(C)c3s2)c1	·	16µM*	?	·	·	·
O=C1/C(=C\c2ccccc2)C[C@@]2(O)[C@H]3Cc4ccc(O)c5c4[C@@]2(CCN3CC2CC2)[C@@H]1O5	·	2.7µM*	2.4µM*	13µM*	·	11µM*
Nc1ncnc2c1ccn2[C@@H]1O[C@H](CO)[C@@H](O)[C@H]1O	·	0.15µM*	0.021µM*	1.1µM*	-110*	0.63µM*
CSc1nc2ccccc2c(=O)n1-c1cccnc1	11%	-15%	10%	-2%	20	-11%
Cc1cccc(-n2c(O)c(C)c(=O)[nH]c2=S)c1	4%	-2%	-8%	-16%	18	12%
